The source of these data is the supplement of paper PMC8728848.

What all share (experiment): glycan array binding signal (z-score within array); higher = stronger binding
Holding throughout (details): glycan notation: IUPAC condensed, linker removed

Test [1] deals with Gal(b1-4)GlcNAc(b1-3)Gal(b1-4)GlcNAc(b1-3)Gal(b1-4)GlcNAc(b1-3)Gal(b1-4)GlcNAc(b1-3)Gal(b1-4)GlcNAc(b1-2)[Gal(b1-4)GlcNAc(b1-3)Gal(b1-4)GlcNAc(b1-3)Gal(b1-4)GlcNAc(b1-3)Gal(b1-4)GlcNAc(b1-3)Gal(b1-4)GlcNAc(b1-6)]Man(a1-6)[Gal(b1-4)GlcNAc(b1-3)Gal(b1-4)GlcNAc(b1-3)Gal(b1-4)GlcNAc(b1-3)Gal(b1-4)GlcNAc(b1-3)Gal(b1-4)GlcNAc(b1-2)Man(a1-3)]Man(b1-4)GlcNAc(b1-4)[Fuc(a1-6)]GlcNAc. The gist of the method: (§1)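 Columns mapping to the same glycan were averaged after glycan names were converted to IUPAC-condensed notation. The data come from 3228 arrays in the Consortium for Functional Glycomics database, limited to those with an available protein sequence. Binding is reported as a within-array Z-score averaged across arrays of one protein sequence and across linkers.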

Test [2] has as its target Gal(b1-4)GlcNAc(b1-3)Gal(b1-4)GlcNAc(b1-6)[Gal(b1-3)]GalNAc. The method in brief:
as §1

The next test addresses Gal3S(b1-4)Glc6S. The method in brief:
as §1

The target of another test is Gal6S(b1-4)Glc. The gist of the method:
as §1

Test [3] addresses GalNAc(b1-3)Gal(a1-6)Gal(b1-4)Glc. The method in brief:
as §1

For test [4], the target named is GlcNAc(a1-6)Gal(b1-4)GlcNAc. The method in brief:
as §1

Test [5] addresses GlcNAc(b1-2)[GlcNAc(b1-4)]Man(a1-3)[GlcNAc(b1-4)][GlcNAc(b1-2)[GlcNAc(b1-6)]Man(a1-6)]Man(b1-4)GlcNAc(b1-4)[Fuc(a1-6)]GlcNAc. The method in brief:
as §1

Another test deals with GlcNAc(b1-3)Fuc. The gist of the method:
as §1

In test [6] the target is GlcNAc(b1-3)Gal(b1-4)GlcNAc(b1-2)Man(a1-3)[GlcNAc(b1-3)Gal(b1-4)GlcNAc(b1-2)Man(a1-6)]Man(b1-4)GlcNAc(b1-4)GlcNAc. The method in brief: as §1
Test [7] addresses GlcNAc(b1-3)Gal(b1-4)GlcNAc(b1-3)Gal(b1-4)GlcNAc(b1-3)Gal(b1-4)GlcNAc(b1-3)Gal(b1-4)GlcNAc(b1-2)Man(a1-3)[GlcNAc(b1-3)Gal(b1-4)GlcNAc(b1-3)Gal(b1-4)GlcNAc(b1-3)Gal(b1-4)GlcNAc(b1-3)Gal(b1-4)GlcNAc(b1-2)Man(a1-6)]Man(b1-4)GlcNAc(b1-4)GlcNAc. The method in brief:
as §1

Test [8] addresses GlcNAc(b1-4)GlcNAc(b1-4)GlcNAc. The gist of the method: as §1
For test [9], the target named is GlcNAc(b1-4)GlcNAc(b1-4)GlcNAc(b1-4)GlcNAc(b1-4)GlcNAc. The method in brief:
as §1

The target of test [10] is GlcNAc(b1-4)GlcNAc(b1-4)GlcNAc(b1-4)GlcNAc(b1-4)GlcNAc(b1-4)GlcNAc. The method in brief:
as §1

The next test concerns the target Kdn(a2-3)Gal(b1-3)GalNAc. The method in brief:
as §1

For the next test, the target named is Man(b1-4)GlcNAc. The gist of the method: as §1
Test [11] concerns the target Neu5Ac(a2-3)Gal(b1-3)GlcNAc6S. The method in brief: as §1
In test [12] the target is Neu5Ac(a2-3)Gal(b1-3)[Neu5Ac(a2-6)]GlcNAc(b1-3)[Fuc(a1-3)[Gal(b1-4)]GlcNAc(b1-6)]Gal(b1-4)Glc. The method in brief:
as §1

Test [13] deals with Neu5Ac(a2-3)Gal(b1-4)GlcNAc(b1-2)Man(a1-3)[Neu5Ac(a2-6)Gal(b1-4)GlcNAc(b1-2)Man(a1-6)]Man(b1-4)GlcNAc(b1-4)GlcNAc. The gist of the method:
as §1

Test [14] addresses Neu5Ac(a2-3)Gal(b1-4)GlcNAc(b1-3)Gal(b1-4)GlcNAc(b1-3)Gal(b1-4)GlcNAc. The method in brief:
as §1

Test [15] has as its target Neu5Ac(a2-3)Gal(b1-4)GlcNAc(b1-3)Gal(b1-4)GlcNAc(b1-3)[Neu5Ac(a2-3)Gal(b1-4)GlcNAc(b1-3)Gal(b1-4)GlcNAc(b1-6)]GalNAc. The gist of the method:
as §1

For test [16], the target named is Neu5Ac(a2-3)Gal(b1-4)GlcNAc(b1-6)[Gal(b1-3)]GalNAc. The gist of the method: as §1
Test [17] concerns the target Neu5Ac(a2-3)Gal6S(b1-4)[Fuc(a1-3)]GlcNAc. The gist of the method: as §1
The target in test [18] is Neu5Ac(a2-6)Gal(b1-4)GlcNAc(b1-3)Gal(b1-4)GlcNAc(b1-6)[Gal(b1-3)]GalNAc. The gist of the method: as §1
Test [19] addresses Neu5Ac(a2-8)Neu5Gc(a2-3)Gal(b1-4)GlcNAc. The gist of the method: as §1

Many of the other results were omitted from the sample, so the strongest signals are more common in it than they were.

B1: Mg3lysM (Mycosphaerella graminicola) (protein)
chain: APQNPPTSCSAAPQPTGTGSPGTVCGSTTFTNYTVKAGDTLGAIAKQYNSGVCDIAKVNGIDNPDYIKPDQVLSIPANCVTPDNTSCVKPVPVITNTCVLGVGSTYTVKSGDSFSAIATSFNITLASLEARNPQIPNYDLIFPGQVINTPLCPNSVCDSIGTYVIESGDIFYNLAQSNNVTVGQLESLNVNVNVTDIHPGDIIILPHNCHNITASA
Take B1: the “glycan array binding signal (z-score)” value in [1] was 0.14; in test [2], -0.078; with Gal3S(b1-4)Glc6S, -0.101; with Gal6S(b1-4)Glc it was -0.027; in test [3], -0.127; in test [4], -0.108. For the same molecule, the “glycan array binding signal (z-score)” value in test [5] was -0.113; with GlcNAc(b1-3)Fuc, 0.041; in [6], -0.109; in test [7], -0.191; in test [8] it was 3.96; in test [9], 19.9. The “glycan array binding signal (z-score)” value in test [10] is 13.5; in the test with Kdn(a2-3)Gal(b1-3)GalNAc, 0.259; in the test with Man(b1-4)GlcNAc it was 0.12; in test [11], -0.154; in test [12], 0.077; in test [13] it was -0.088. The “glycan array binding signal (z-score)” value was -0.099 in [14]; 0.153 in test [15]; -0.065 in test [16]; -0.14 in test [17]; 0.12 in test [18]; 0.137 in test [19].
